Data reported in PubChem BioAssay (NCI).
The panel holds about 83,000 compounds, 20% with a hit somewhere; the sample as a whole holds those more often.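 Negative percent growth values reflect cell death: -40 means 40% of the cells present at the start died, and -100 means all died.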 The source made the active and inactive calls. Rule for the calls: active = growth percent below 10; inactive = the rest.

Each compound was assayed on SNB-19 CNS (assay: NCI-60 one-dose screen, 48 h (100 = growth as untreated, 0 = no growth, -100 = all killed)). Details: 10 µM unless noted.

Compound | growth
Cc1ccc(-c2nc([P+](c3ccccc3)(c3ccccc3)c3ccccc3)c(N3CCOCC3)o2)cc1 | 11.5% (inactive)
O=C1OC(c2ccc(Cl)c(Cl)c2)=C/C1=C/c1cccc([N+](=O)[O-])c1 | 94.9% (inactive)
COc1ccccc1-n1cnc(N)c1C(=O)c1cc(OC)c(OC)c(OC)c1 | 55.1% (inactive)
COc1ccc2c(c1)C/C(=C\c1cc(-c3ccc4c(c3)OCO4)n[nH]1)C2=O | 92.5% (inactive)
CN(C)CCCC1(c2ccc(F)cc2)OCc2cc(-c3ccc(C(F)(F)F)nc3)ccc21 (configuration not stated) | 76.7% (inactive)
O=c1c(CNc2ccc(S(=O)(=O)Nc3nccs3)cc2)coc2ccccc12 | 95.4% (inactive)
Cc1ccc2c(c1)c(-c1nc(-c3c[nH]c4ncccc34)cs1)cn2C | 107% (inactive)
CC1(C)C(=O)/C(=C\c2ccco2)C[C@]2(C)[C@H]3CC[C@@H]4[C@@H](C(=O)/C=C/c5ccco5)CC[C@@]4(C)[C@]3(C)CC[C@@H]12 | 46.8% (inactive)
Cc1ccc(-c2nc([P+](c3ccccc3)(c3ccccc3)c3ccccc3)c(N3C[C@H]4C[C@H](C3)c3cccc(=O)n3C4)o2)cc1 | 64.1% (inactive)
C=C(C)[C@@H]1CC[C@]2(CN)CC[C@]3(C)[C@H](CC[C@@H]4[C@@]5(C)CCC(=O)NC(C)(C)[C@@H]5CC[C@]43C)[C@@H]12 | 78.4% (inactive)
Nc1c(Cl)cc(N=Nc2ccccc2)cc1Cl | 100% (inactive)
CC(=O)O[C@H]1CC[C@]2(C)[C@H]3C(=O)C=C4[C@@H]5C[C@](C)(C(=O)N6CCCNCC6)CC[C@]5(C)CC[C@@]4(C)[C@]3(C)CC[C@H]2C1(C)C | 9.77% (active)
